{
  "source": "ChEMBL document CHEMBL1961873",
  "about": "“Compounds: GSK PKIS; Assays: Nanosyn kinase panel” (2012);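 further: mean inhibition of FMS, from the GSK PKIS screening set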",
  "data": [
    {"target": "Macrophage colony-stimulating factor 1 receptor (Homo sapiens) (UniProt P07333)", "sequence (P07333 whole entry)": "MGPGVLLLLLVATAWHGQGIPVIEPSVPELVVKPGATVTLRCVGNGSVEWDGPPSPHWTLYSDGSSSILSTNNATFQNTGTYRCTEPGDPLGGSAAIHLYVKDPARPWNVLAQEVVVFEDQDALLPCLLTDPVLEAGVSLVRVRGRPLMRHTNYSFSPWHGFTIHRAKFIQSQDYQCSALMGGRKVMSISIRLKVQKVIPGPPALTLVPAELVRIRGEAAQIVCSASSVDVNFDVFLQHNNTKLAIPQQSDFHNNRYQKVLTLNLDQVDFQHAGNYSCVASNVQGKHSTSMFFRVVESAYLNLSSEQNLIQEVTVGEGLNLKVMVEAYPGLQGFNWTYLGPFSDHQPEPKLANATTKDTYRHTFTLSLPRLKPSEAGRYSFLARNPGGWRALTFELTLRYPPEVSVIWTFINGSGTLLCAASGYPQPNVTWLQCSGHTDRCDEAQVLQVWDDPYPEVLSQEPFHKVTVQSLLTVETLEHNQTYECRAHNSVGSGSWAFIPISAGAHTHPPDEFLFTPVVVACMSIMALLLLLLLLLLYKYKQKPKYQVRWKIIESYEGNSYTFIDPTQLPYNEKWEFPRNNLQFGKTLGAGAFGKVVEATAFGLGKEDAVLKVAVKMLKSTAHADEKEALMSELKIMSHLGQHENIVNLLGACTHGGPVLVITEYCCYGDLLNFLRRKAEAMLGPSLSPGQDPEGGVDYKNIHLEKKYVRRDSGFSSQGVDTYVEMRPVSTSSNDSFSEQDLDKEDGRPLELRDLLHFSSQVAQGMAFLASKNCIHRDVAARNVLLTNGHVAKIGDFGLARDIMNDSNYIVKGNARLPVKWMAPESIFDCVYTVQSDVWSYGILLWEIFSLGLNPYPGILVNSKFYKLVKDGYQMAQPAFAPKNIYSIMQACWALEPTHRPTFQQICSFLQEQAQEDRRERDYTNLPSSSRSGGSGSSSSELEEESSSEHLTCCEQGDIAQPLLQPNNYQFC", "conditions": "at 1 µM", "units": {"inhibition": "%"}, "values": [
      {"smiles": "CC(=O)Nc1cccc(C#Cc2cncnc2Nc2ccc(OCc3cccc(F)c3)c(Cl)c2)n1", "inhibition": -0.39},
      {"smiles": "O=C1NC(=O)C(c2ccccc2Cl)=C1Nc1cccc(O)c1", "inhibition": 2.71},
      {"smiles": "COc1ccc2cc(-c3c(-c4ccncc4)nc(-c4ccc([S+](C)[O-])cc4)n3C)ccc2c1", "note": "(configuration not stated)", "inhibition": -0.69},
      {"smiles": "NS(=O)(=O)c1ccc(N/N=C2\\C(=O)Nc3ccc(C(=O)NCCc4c[nH]cn4)cc32)cc1", "inhibition": 15.4},
      {"smiles": "CCCN1CCC=C(c2ccc(Nc3nc(Nc4ccccc4C(N)=O)c4cc[nH]c4n3)c(C)c2)C1", "inhibition": 63.1},
      {"smiles": "CCn1c(-c2nonc2N)nc2cnc(Oc3cccc(NC(=O)c4ccc(OCCN5CCOCC5)cc4)c3)cc21", "inhibition": 2.86},
      {"smiles": "CC1=C(C(=O)Nc2ccc3[nH]ncc3c2)C(c2ccc3ccccc3c2)CC(=O)N1", "note": "(configuration not stated)", "inhibition": 2.62},
      {"smiles": "COc1cc(C)c(NC(=O)CN(C)C)cc1Nc1nc(Nc2cccc(F)c2C(N)=O)c2cc[nH]c2n1", "inhibition": 26.6},
      {"smiles": "CN1CCC(C(=O)Nc2n[nH]c3nnc(-c4ccccc4)cc23)CC1", "inhibition": 3.05},
      {"smiles": "CCN1CCC(CC(=O)Nc2n[nH]c3nc(-c4cccs4)c(Br)cc23)CC1", "inhibition": 0.93},
      {"smiles": "Nc1nc(-c2ccccn2)c(-c2ccc3ncccc3n2)s1", "inhibition": 4.58},
      {"smiles": "[O-][S+]1CCN(Cc2ccc(-c3ccc4ncnc(Nc5ccc(OCc6ccccc6)c(F)c5)c4c3)o2)CC1", "inhibition": 3.3},
      {"smiles": "N#Cc1c(NC(=O)c2cccc3ccccc23)sc2c1CCCC2", "inhibition": 1.31},
      {"smiles": "COC(=O)Nc1nc2cc(Oc3cccc(NC(=O)Nc4cc(C(F)(F)F)ccc4F)c3)ccc2[nH]1", "inhibition": 27.8},
      {"smiles": "O=C1NC(=O)C(c2ccc(Cl)cc2)=C1Nc1ccc(Cl)c(C(=O)O)c1", "inhibition": 2.16},
      {"smiles": "Nc1ncnc2occ(-c3ccc(NC(=O)Nc4cccc(C(F)(F)F)c4)cc3)c12", "inhibition": 78},
      {"smiles": "CNC(=O)c1cncc(/C=C/c2c(Cl)cccc2Cl)c1", "inhibition": 41.1},
      {"smiles": "COc1ccc(-c2ccncc2)cc1C(N)=O", "inhibition": 5.33},
      {"smiles": "NCc1ccc(-c2nc(-c3ccc(Cl)c(O)c3)c(-c3ccncc3)[nH]2)cc1", "inhibition": 5.68},
      {"smiles": "Fc1cccc(COc2ccc(Nc3ncnc4cc(-c5ccc[nH]5)sc34)cc2Cl)c1", "inhibition": 8.96},
      {"smiles": "Cc1ccc(NC(=O)c2ccnc(N3CCCC3)c2)cc1-c1ccc(C(=O)NCC2CC2)cc1", "inhibition": 2.74},
      {"smiles": "Cc1cc(O)cc(C)c1/C=C/c1cncc(-c2nn[nH]n2)c1", "inhibition": 36.1},
      {"smiles": "COc1ccccc1Nc1ncc(-c2ccccc2)o1", "inhibition": 53.5},
      {"smiles": "CS(=O)(=O)CCNCc1ccc(-c2ccc3ncnc(Nc4ccc(OCc5ccccc5)c(Cl)c4)c3c2)o1", "inhibition": 10},
      {"smiles": "CS(=O)(=O)Nc1ccc(N/C=C2\\C(=O)Nc3ccccc32)cc1", "inhibition": 41.7},
      {"smiles": "COc1cc2ncn(-c3cc(O[C@@H](C)c4ccccc4Cl)c(C(N)=O)s3)c2cc1OC", "inhibition": 9.87},
      {"smiles": "COc1cc2ncn(-c3cc(O[C@H](C)c4ccccc4Cl)c(C(N)=O)s3)c2cc1OC", "inhibition": 41.9},
      {"smiles": "NC(=O)c1ccc(-c2nc(-c3ccccn3)c(-c3ccc4c(c3)OCO4)[nH]2)cc1", "inhibition": 2.49},
      {"smiles": "O=C1Nc2ccc(C(=O)c3ccco3)cc2C1=Cc1cc(Cl)c(O)c(Cl)c1", "inhibition": 74},
      {"smiles": "COC(=O)Nc1nc2cc(Oc3ccc(NC(=O)Nc4cccc(C(=O)O)c4)cc3)ccc2[nH]1", "inhibition": 8.4},
      {"smiles": "COc1cc(C=NNc2ncnc3c2cnn3-c2ccccc2)ccc1O", "inhibition": 26.8},
      {"smiles": "NS(=O)(=O)c1cccc(-c2ccc3c(NC(=O)C4CC4)n[nH]c3c2)c1", "inhibition": 2.28}
    ]}
  ]
}
